ELG1 repair inh: qHTS screen for small molecules that inhibit ELG1-dependent DNA repair in human embryonic kidney (HEK293T) cells expressing luciferase-tagged ELG1 | HEK293T ELG1-luciferase reporter, luminescence, 16 h; DNA damage induced by 5-fluorouridine | Potency, µM (highest dose often 46.1 µM), for the others: at the highest dose activity change, negative = inhibition, most hits filed as inhibitors | 330,000 compounds, 2.3% hits; further: on the % scale 0 is the no-effect control and ±100 the full control effect; nearly all actives have a fitted effect of over 55% in size
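DMSO vehicle served as the neutral condition. Each well held 2,000 cells given 5-fluorouridine plus compound; after 16 hr at 37 °C/5% CO2, ONE-Glo was added and luciferase measured 30 min later.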
RORg inh: qHTS for inhibitors of ROR gamma transcriptional activity | 310,000 compounds, 5.4% hits | AID 2551, 2010 | Potency, µM (highest dose often 53.6 µM), without a hit: top-dose activity change, negative = inhibition, usual class: inhibitors | Drosophila S2 Gal4-RORgamma UAS-luciferase reporter, 20 h | Nuclear receptor ROR-gamma (Mus musculus), P51450; further: on the % scale 0 is the no-effect control and ±100 the full control effect; nearly all actives have a fitted effect of over 60% in size
Target sequence (P51450 whole entry, looked up, the tested form may be a part): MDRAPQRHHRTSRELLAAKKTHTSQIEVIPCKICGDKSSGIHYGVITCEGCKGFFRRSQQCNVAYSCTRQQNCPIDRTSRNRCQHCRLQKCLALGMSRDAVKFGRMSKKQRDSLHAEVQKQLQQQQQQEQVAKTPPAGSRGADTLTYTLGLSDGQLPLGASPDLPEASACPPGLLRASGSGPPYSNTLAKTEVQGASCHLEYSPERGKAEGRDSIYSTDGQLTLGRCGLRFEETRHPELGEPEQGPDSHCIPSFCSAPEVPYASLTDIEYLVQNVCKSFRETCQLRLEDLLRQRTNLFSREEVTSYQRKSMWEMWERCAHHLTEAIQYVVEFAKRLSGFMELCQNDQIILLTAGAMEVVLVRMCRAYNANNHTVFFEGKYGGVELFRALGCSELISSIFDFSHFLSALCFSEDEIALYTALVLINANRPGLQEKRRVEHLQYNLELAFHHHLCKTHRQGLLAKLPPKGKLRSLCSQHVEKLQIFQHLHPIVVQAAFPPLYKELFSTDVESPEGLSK
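In this cell-based reporter format, copper sulfate (700 uM final) drives Gal4–ROR gamma fusion expression from a metallothionein promoter in Drosophila Schneider cells; compounds preincubated 1 hr, reporter read after 20 hr at ambient temperature.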
Gal4-VP16 FLuc: VP16 counterscreen qHTS for inhibitors of ROR gamma transcriptional activity | Drosophila S2 Gal4-VP16 UAS-luciferase, luminescence, 20 h | Potency, µM (titrated, usually from 53.6 µM), for the others: at the highest dose activity, negative = inhibition, actives largely listed as inhibitors | 310,000 compounds, 3.5% hits | AID 2546, 2010;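 further: Gal4-VP16 expression switched on by copper sulfate through the metallothionein promoter; on the % scale 0 is the no-effect control and ±100 the full control effect; nearly all actives have a fitted effect of over 50% in size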
MCF10A rereplic: A quantitative high throughput screen for small molecules that induce DNA re-replication in MCF 10a normal breast cells; MCF 10A DNA re-replication, Hoechst nuclear intensity, 48 h; Potency, µM (highest dose often 46.1 µM), inactives show top-dose activity, positive = re-replication, most hits filed as activators; 350,000 compounds, 2.9% hits; further: % of control where 0% means no effect; nearly all actives have a fitted effect of over 50% in size
SW480 rerep: A quantitative high throughput screen for small molecules that induce DNA re-replication in SW480 colon adenocarcinoma cells; SW480 DNA re-replication, Hoechst DNA content imaging, 48 h; Potency, µM (doses to about 46.1 µM), inactives show top-dose re-replication activation, actives largely listed as activators; AID 624297, 2012; 340,000 compounds, 1.8% hits; further: % of control where 0% means no effect; nearly all actives have a fitted effect of over 55% in size
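Cells (250 per well) received 23 nL compound or DMSO by pin tool and were kept 48 hr at 37 C, 5% CO2. Nuclei were then stained with Hoechst for 40 min and scanned for DNA content.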
* = called active by the depositor; u = inconclusive; x = not tested or not shown; [ ] = another dose, or the depositor's remark. Rows were chosen to be rich in hits. Some 10% of all compounds tested hit in one or more screens of this group. The call rests on the fitted dose curve; in most records, active means well fitted curve in the direction sought with a large enough effect; inconclusive means small, poorly fitted or top-dose-only effect, or another doubt; inactive means no such curve, though single readings can be large; an effect the other way counts as inactive or inconclusive. Potency means the concentration at half of the fitted maximal effect.

SMILES	ELG1 repair inh	RORg inh	Gal4-VP16 FLuc	MCF10A rereplic	SW480 rerep
O=C1C=CC(=Nc2ccc(F)cc2)O1	x	x	x	18.4µM*	u
CC(C)N(C(=O)COC(=O)c1ccccc1C(=O)c1ccc(Cl)c([N+](=O)[O-])c1)C(C)C	u	-22.1%	u	u	u
O=C(NCc1ccccn1)c1ccc(Cl)cc1Cl	u	-23.3%	11.6%	2.1%	-1.4%
Cc1ccc(C(=O)CSc2nnc(N)s2)c(C)c1	u	-36.1%	-15.7%	0.1%	-4.7%
CC(C)c1ccc(OCc2ccc(C(=O)NN3CCN(C)CC3)o2)cc1	u	29.3%	-16.8%	0.0%	90.7%
CCOC(=O)c1c(N)sc(C(O)(C(F)(F)F)C(F)(F)F)c1-c1ccc(F)cc1	-9.2%	-25.7%	u	-189.3%[0.0737 µM]	18.4µM*
O=C(Nc1nc2n(n1)C(c1ccccc1)C=C(c1ccccc1)N2)c1ccco1 (centres undefined)	u	-21.8%	2.4%	-1.1%	-3.9%[9.22 µM]
CCN(C(=O)c1cc2c(=O)n3cccc(C)c3nc2n1CCCOC)C1CCCCC1	23.1µM*	-5.2%	-0.1%	18.4µM*	29.1µM*
Nc1ccc(C(=O)Nc2nc3ccccc3s2)cc1	u	u	u	u	2.4%
COc1ccc(CC(=O)NCC(c2ccc(OC)cc2)N(C)C)cc1 (centres undefined)	3.4%	21.6%	-0.9%	3.26µM*	u
COc1cc2c(cc1NC(=O)COC(=O)c1ccccc1)oc1ccccc12	8.7%	-26.9%	-1.6%	x	x
CCOC(=O)C1CCN(S(=O)(=O)c2cccc(-c3csc(C)n3)c2)CC1	u	27.7%	3.6%	1.8%	1.2%
CN(CCNC(=O)c1cc2c(=O)n(C)c3ccccc3c2n1C)Cc1ccccc1	u	11.2µM*	u	20.6µM*	3.2%
Cc1ccc(NC(=O)CSc2nc3ccccc3c(=O)n2CCCN2CCCCC2)cc1C	-1.1%	u	u	14.6µM*	u
O=C1N/C(=N\N=C\c2ccc3ncccc3c2)SC1Cc1ccc(SC(F)F)cc1 (centres undefined)	u	4.2%	u	16.4µM*	u
COc1ccc(NC(=O)NNC(=O)C(C)Oc2ccc(C(C)C)cc2)c(OC)c1 (centres undefined)	u	20µM*	u	5.4%	-1.2%
O=C1N[C@H](Cc2ccccc2)COC(=O)[C@H](Cc2ccc(F)cc2)CC/C=C/C[C@H]1CC(=O)N(CCO)Cc1ccccc1	u	x	x	18.7%	13.2%
OCCC#Cc1ccc(CN2CCN(Cc3ccccc3)C(CCO)C2)cc1 (centres undefined)	-5.5%	-9.0%	-4.0%	3.3%	-2.4%
O=C(c1cccc(Cl)c1)N1CCN(c2ncnc3c2cnn3-c2ccccc2)CC1	11.6µM*	43.2%	-3.8%	-0.3%	-4.2%
Cc1nc(N2CCOCC2)c2c(C)c(C(=O)Nc3ccc(F)cc3Cl)sc2n1	19.4%	-4.9%	-6.6%	-4.8%	-4.2%
COc1ccccc1N1CCN(C(=S)NC(=O)/C=C/c2ccc(F)cc2)CC1	u	3.55µM*	10µM*	1.5%	-5.5%
CNC(=O)c1ccc(Nc2nc(-c3ccccc3)nc3ccccc23)cc1	14.6µM*	35.5%	10.7%	u	-2.1%
O=C(CC(C(=O)O)c1cccc(Cl)c1Cl)c1ccccc1 (centres undefined)	2.6%	-2.0%	-12.6%	-5.7%	0.2%
C#CCn1c2ccccc2c2nc3ccccc3nc21	2.4%	2.1%	-0.5%	-9.2%	-1.7%
COc1ccc(N/C=C(\C#N)c2nc3ccccc3n2C)c(OC)c1	25.9µM*	u	-2.2%	u	17.0%
SMILES	ELG1 repair inh	RORg inh	Gal4-VP16 FLuc	MCF10A rereplic	SW480 rerep
CCOc1ccc(NC(=S)N(CCCN2CCOCC2)Cc2cn(C)c3ccccc23)cc1	u	12.6µM*	u	u	u
C=CCOc1c(Br)cc(CNc2nccs2)cc1OC	-15.2%	12.6µM*	17.8µM*	0.6%	11.0%
Cc1ccc(-c2c(NCCc3ccccc3)c(=O)c2=O)cc1	6.5%	11.1%	-3.8%	0.1%	1.1%
O=C(NC(=S)NCc1ccccc1)c1cccs1	u	5.01µM*	7.94µM*	1.0%	-3.3%
Cc1ccccc1NC1=C/C(=N\S(=O)(=O)c2cccs2)c2ccccc2C1=O	3.66µM*	3.98µM*	5.62µM*	u	4.11µM*
Cc1cc(C)c(CN2CCC(n3nccc3NC(=O)c3ccccc3Cl)CC2)cc1C	-25.0%	7.0%	1.9%	u	u
CCCCC(=O)Nc1ccc(NC(=O)c2ccccc2OC)cn1	18.4µM*	-26.2%	-1.9%	u	-0.7%
Cc1ccc(-c2nn(-c3ccccc3)cc2C2CC(c3cccs3)=NN2C(=O)CCC(=O)O)cc1 (centres undefined)	u	12.6%	-6.6%	7.9%	-8.8%
Cc1cc(C)n(C(=O)Cn2nc(C)c(Br)c2C)n1	-0.5%	0.6%	5.8%	5.2%	-36.8%
Cc1c(N(C(=O)Cc2cccs2)C2(C(=O)NC3CCCC3)CCCCC2)c(=O)n(-c2ccccc2)n1C	-6.7%	u	-11.3%[10 µM]	-3.5%	-1.3%
Cc1ccc(C)c(NC(=S)c2ccccn2)c1	u	0.316µM*	1.26µM*	u	u
CCOc1cc(/C=C2\COc3ccccc3C2=O)ccc1OCC(=O)N(C)C	u	u	u	14.6µM*	14.6µM*
CCOC(=O)C1(Cc2ccccc2)CCN(Cc2ccc(COC)o2)CC1	-5.6%	6.1%	-7.3%	-0.9%	-2.9%
CCN(CC)S(=O)(=O)c1cccc(NC(=O)c2ccc(-n3nc(C)cc3C)cc2)c1	14.6µM*	u	-12.8%	4.6%	-25.5%
COc1ccccc1C(=O)Nc1nnc(-c2ccc3c(c2)CCCC3)o1	16.0%	0.4%	3.98µM*	12.4%	-12.8%
CCN(CC)S(=O)(=O)c1ccc(NC(=O)C2CC(=O)N(c3ccc4c(c3)OCCO4)C2)cc1 (centres undefined)	x	x	x	3.3%	3.5%
Clc1ccc(Nc2ccc(-n3ccnc3)nn2)cc1Cl	-1.7%	35.9%	-4.6%	u	0.6%
COc1cc(NC(=S)NCCO)c(OC)cc1Cl	-6.8%	12.0%	2.4%	u	u
COc1ccc(/C=C/C(=O)Nc2cccc(S(=O)(=O)N3CCOCC3)c2)cc1OC	20.6µM*	x	x	8.8%	u
CCn1c(CSCc2ccc(Cl)cc2)n[nH]c1=S	u	2.24µM*	7.08µM*	-14.6%	u
O=C(c1c(F)cccc1F)N1CCN(c2ccccc2F)CC1	-0.1%	-4.7%	6.0%	9.0%	-2.6%
COc1ccccc1NC(=O)NNC(=O)C(C)Oc1ccc2ccccc2c1 (centres undefined)	1.5%	1.8%	-2.7%	3.8%	3.3%
